Results published in PubChem BioAssay.

Test: E. coli growth modulation, two-sided OD650, primary screen, E. coli filamentation project, strain DRC41, 24 h (AID 1093);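 also: MC1000 strain lacking acrAB efflux and sulA so SOS filamentation is blocked; test concentration not given here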
Conditions: OD650, 24 h, higher = more signal, called active from +8 up or from −8 down

z-score, inactive:
CCCCCCc1nc(CCCc2cc3c(c(CCCCCC)n2)[Si](C(C)C)(C(C)C)OC3)cc2c1[Si](C(C)C)(C(C)C)OC2 -0.3
COc1cccc(C(=O)O[C@H]2CC[C@]3(C)C4=C(CCC3C2(C)C)[C@]2(C)CC[C@H]([C@H](C)CCCC(C)C)[C@@]2(C)CC4)c1 (stereo not given in full) 2.43
O=C1N(CCS(=O)(=O)c2ccccc2)Cc2ccccc2C[C@]12N=C(c1ccc(OCCCO)cc1)O[C@@H]2c1ccccc1 0.175
O=C1C2C=CC(C(O)c3cccs3)N(Nc3ccccc3F)C2C(=O)N1c1ccccc1 (stereo not given) 0.153
COc1ccc(NN2C(C(O)c3ccc(OC)c(OCc4ccccc4)c3)C=CC3C(=O)N(C4CCCCC4)C(=O)C32)cc1 (stereo not given) 0.644
CCOc1cc(C(O)C2C=CC3C(=O)N(c4ccccc4)C(=O)C3N2Nc2ccc([N+](=O)[O-])cc2)ccc1O (stereo not given) -0.961
COCCOC(=O)N1C(=O)[C@@]2(c3cc(C#CCNC(N)=O)ccc31)[C@H](C(=O)N1CCN(c3ncccn3)CC1)[C@H]1C(=O)O[C@H](c3ccccc3)[C@H](c3ccccc3)N1[C@@H]2c1ccccc1OCCO 1.72
C=CC[C@]1(C(=O)N2CCOCC2)N=C(c2ccc(OCCCO)cc2)O[C@H]1c1ccccc1 0.382
CCOC(=O)C1=CC[C@@H](c2ccccc2)N(S(=O)(=O)c2ccc(C)cc2)[C@H]1C(=O)OCC 0.157
CC=CC(O)C1C=CC2C(=O)N(c3ccccc3)C(=O)C2N1Nc1ccc(C(C)C)cc1 (stereo not given) -1.71
O=C1OCCC=C[C@H]2OC34C=CCN(c5ccc6ccccc6c5)C(=O)[C@H]3N(CCCCCO)C(=O)[C@@H]4C12 (stereo not given in full) 1.12
CCOC(=O)C[C@H]1[C@H](OC(=O)c2ccc(C(=O)c3ccccc3)cc2)[C@@H](NC(=O)C2CCCCC2)c2cc(OCCCO)ccc2N1C(=O)c1ccccc1 -1.15
[N-]=[N+]=Nc1ccccc1[C@@H]1OC(c2ccc(OCCCO)cc2)=N[C@]1(CCS(=O)(=O)c1ccccc1)C(=O)N1CCOCC1 0.376
NC(=O)NCC#Cc1ccc2c(c1)[C@]1(C(=O)N2)[C@H](C(=O)N2CCCCCCC2)[C@H]2C(=O)O[C@H](c3ccccc3)[C@H](c3ccccc3)N2[C@@H]1c1ccc(OCCO)cc1 -0.219
O=C(NCc1ccccc1)[C@]1(CCS(=O)(=O)c2ccccc2)N=C(c2ccc(OCCCO)cc2)O[C@@H]1c1ccccc1 0.887
C=C(C(=O)CC[C@H](OC(C)=O)c1ccc(OCCO)cc1)C(C)C 2.11
CCCCCN1CC=CC23O[C@@H]4/C=C\CCC(C)OC(=O)C4[C@H]2C(=O)N(CCCCCO)[C@@H]3C1=O (stereo not given in full) 2.19
O=C1[C@]2(CO)C=C(Br)[C@@H](C[C@@H]2c2ccccc2)[C@@]12CO2 0.0737
CC(C)C(O)C1C=CC2C(=O)N(c3ccccc3)C(=O)C2N1Nc1ccc(C#N)cc1 (stereo not given) -0.364
O=C(CS)NCCCCCCNC(=O)[C@H]1C[C@H]2C(=O)N3CCC[C@H]3C(=O)N2[C@H]1c1cccc(OCCO)c1 -0.983
COCC(=C=CC[C@H](O)c1ccc(OCCO)cc1)C[C@H](O)c1cc(Cl)cc(Cl)c1O 0.813
CN1CCC(CCCO)=CC1c1ccc(CN2CCCC2)cc1 (stereo not given) -0.145
COCCOC(=O)N1C(=O)[C@@]2(c3cc(C#CCC(C(=O)OC)C(=O)OC)ccc31)[C@H](c1ccccc1OCCO)N1[C@H](c3ccccc3)[C@H](c3ccccc3)OC(=O)[C@H]1[C@@H]2C(=O)N1CCc2cc(OC)c(OC)cc2C1 1.92
COc1ccc(CCNC(=O)[C@@]2(c3ccc([N+](=O)[O-])cc3)CC(=O)N(CC34CC5CC(CC(C5)C3)C4)[C@@H]2c2ccc(CO)cc2)cc1 -0.108
Cc1ccccc1C(O)C1C=CC2C(=O)N(C)C(=O)C2N1Nc1ccccc1 (stereo not given) -1.43
O=C1c2ccccc2[C@@]2(Cc3ccccc3N(Cc3ccccc3)C2=O)[C@H](c2ccc(CO)cc2)N1C1CCCCC1 -0.0011
O=C1O[C@H](c2ccccc2)[C@H](c2ccccc2)N2[C@H]1[C@@H](C(=O)Nc1nc3ccccc3s1)[C@]1(C(=O)Nc3ccccc31)[C@H]2c1ccc(O)cc1 0.071
C=C[C@@H](COC(C)=O)N(Cc1ccc([N+](=O)[O-])cc1)S(=O)(=O)c1ccc(Br)cc1 2.1
CC(C)N1C(=O)c2ccccc2[C@@H](C(=O)NCCCN(C)C)[C@@H]1c1ccc(CO)cc1 -1.04
CC(C)c1ccc(NN2C(C(O)c3cccc(O)c3)C=CC3C(=O)N(c4ccccc4)C(=O)C32)cc1 (stereo not given) -0.416
CCOC(=O)C[C@H]1[C@H](OC(=O)Cc2ccc3c(c2)OCO3)[C@@H](NC(=O)C2CCCCC2)c2cc(OCCCO)ccc2N1C(=O)Cc1ccc(OC)cc1 1.21
COCCOC(=O)N1C(=O)[C@@]2(c3cc(C#CCC(C(=O)OC)C(=O)OC)ccc31)[C@H](C(=O)N1CCN(c3ncccn3)CC1)[C@H]1C(=O)O[C@H](c3ccccc3)[C@H](c3ccccc3)N1[C@@H]2c1ccc(OCCO)cc1 1.36
COc1ccc(C#Cc2ccc3c(c2)[C@]2(C(=O)N3)[C@H](c3ccc(O)cc3)N3[C@H](c4ccccc4)[C@H](c4ccccc4)OC(=O)[C@H]3[C@@H]2C(=O)N2CCCCCCC2)cc1 0.484
O=C1OCC=C[C@H]2OC34C=CCN(c5ccc(Cl)cc5)C(=O)[C@H]3N(CCCCCCO)C(=O)[C@@H]4[C@@H]12 (stereo not given in full) 0.437
O=C1O[C@H](c2ccccc2)[C@H](c2ccccc2)N2[C@H]1[C@@H](C(=O)N1CCN(c3ncccn3)CC1)[C@]1(C(=O)Nc3ccccc31)[C@H]2c1ccc(OCCO)cc1 2.9
